Calls of active or inactive are those of the source. The calls were made as follows: active = hit-call score of the fitted dose curve at least 0.9, where 1 is the maximum; inactive = score below 0.9.
Assay: CEETOX_H295R_PROG_noMTC: CeeTox H295R High-throughput Steroidogenesis Assay for Progesterone (PROG), maximum tolerated concentration (MTC) filtered results only (AID 2283920)
Settings: actives raise or lower the signal
Summary of the method: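 Progesterone synthesis in the human adrenal line H295R is measured by HPLC-MS/MS after 48 h chemical exposure following 48 h forskolin (10 uM) stimulation. Activity in either direction is fitted relative to DMSO.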

SMILES | outcome
CCCCCCCOC(=O)c1ccccc1C(=O)OCCCCCCC | inactive
CC(C)OC(=O)c1ccccc1C(=O)OC(C)C | inactive
COC(=O)C1CCC(C(=O)OC)CC1 (stereo not drawn) | inactive

— PubChem BioAssay (EPA / NIEHS)
